Compounds without any hit were thinned out: in the full panel of roughly 79,000, 15% have a hit. Values without a mark were called inactive. Active and inactive are the calls of the source. No stated cut-off is given here; in the data, active means growth inhibition above about 70%; inactive means the rest.
Assay: NCI Yeast Anticancer Drug Screen. Data for the cln2 rad14 strain (AID 165);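 further: 0% = growth equal to vehicle treated cultures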
Conditions: S. cerevisiae cln2 rad14 strain, at 50.0 µM, hits give high values
Summary of the method: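 Strain: cln2 rad14 yeast, altered in cell cycle control and DNA damage repair. Read-out: growth inhibition vs vehicle.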

Row | SMILES | growth inhibition
1 | CCOC(=O)N1C2C=C(C)C(ON2C(=O)c2ccccc2)C2C(C)C(=O)N21 (centres undefined) | 18.1%
2 | CCOP(=O)(OCC)OC1CC(n2cc(C)c(=O)n(C)c2=O)OC1CO[Si](C)(C)C(C)(C)C (centres undefined) | 17.6%
3 | c1ccc(Sc2nc(Sc3ccccc3)nc(Sc3ccccc3)n2)cc1 | 17.9%
4 | O=C(O)c1csc(C(=O)O)c1 | 2.3%
5 | Nc1ncc(Cl)cn1 | -25.2%
6 | COc1ccc(N)cc1CO | -17.1%
7 | O=C(N/N=C/c1c(O)ccc2ccccc12)c1ccccc1 | 5%
8 | CCn1c(=O)c(Cl)c2n(C)c3ccccc3n2c1=O | -4.4%
9 | O=C(NC(=O)c1cccc(Cl)c1)Nc1ccccc1 | -22%
10 | NN(c1ccccc1)c1ccccc1 | 25.9%
11 | C[N+](C)(C)CC(=O)N/N=C(/Cc1nc2ccc([N+](=O)[O-])cc2[nH]c1=O)C(=O)Nc1cc(C(F)(F)F)ccc1Cl | 8.55%
12 | CCOC(=O)C(=O)Cc1cnccn1 | -0.9%
13 | CCOC(Nc1ccc(Cl)cc1Cl)C(=O)c1ccccc1 (centres undefined) | 1.85%
14 | O=C1C(Cl)=C(Cl)C(=O)N1c1ccccc1Cl | 43.9%
15 | Cc1cccc(C)c1NC(=O)CCC(=O)NC(N)=NC#N | 9.7%
16 | NC(=O)CC(NC(=O)C(F)(F)F)C(=O)O (centres undefined) | -6.85%
17 | CCN(CC)CCCNc1ccc([N+](=O)[O-])c2nc3ccccc3c(N)c12 | 32.9%
18 | CC(N)(CCSCP(=O)(O)O)C(=O)O (centres undefined) | -26.9%
19 | CCOC(=O)Nc1cc2c(c(N)n1)N=C(c1ccc(OC)cc1)CN2 | 30%
20 | CC(C)Oc1c(N(C)CCO)c2cc(Cl)ccc2oc1=O | 19.6%
21 | OC/C(I)=C(I)\C(I)=C(\I)CO | 99.4% (active)
22 | C=C(C)COB(OCC(=C)C)OCC(=C)C | 1.95%

Assay: NCI Yeast Anticancer Drug Screen. Data for the bub3 strain (AID 167)
Conditions: S. cerevisiae bub3 mutant strain, at 50.0 µM, hits give high values
Summary of the method: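 Mutant yeast screening strain plus compound; vehicle-treated cultures serve as the 0% inhibition reference.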

Row | SMILES | growth inhibition
23 | O=C(COC(=O)c1cccc([N+](=O)[O-])c1)c1ccc(Br)cc1 | 7.3%
24 | Cc1ccc(NS(=O)(=O)c2ccc(F)cc2)c(C)c1 | -0.2%
25 | CCOC(=O)N(C)C | 12.1%
26 | CCCCN1C(=O)CC2[C@@H]3CCc4cc(OC)ccc4C3CC[C@]2(C)C1=O (some centres undefined) | 13.8%
27 | COc1cc2cc(-c3ccc(Cl)c(Cl)c3)[n+](C)cc2cc1OC | -3.55%
28 | Fc1ccc(-c2ccc(F)cc2)cc1 | -6.8%
29 | CC(=O)Nc1ccc(S(=O)(=O)N/N=C/c2ccc3c(c2)OCO3)cc1 | -33.7%
30 | Cc1ccc(/C=C2\N=C(N3CCCC(CO)C3)NC2=O)cc1 (centres undefined) | 1.3%
31 | O=[N+]([O-])c1ncc(N(CCO)CCO)s1 | -18.2%
32 | Cc1ccc(C)c(NC(=O)C(=O)C2C(=O)C3=C(CC2(C)C)Nc2ccccc2S3)c1 (centres undefined) | -28.4%
33 | N[C@@H]1CCCC[C@H]1O | -5.9%
34 | CN(C)NC(=O)/C=C\C(=O)O | -7.45%
35 | CC(C)(N)CNc1ccccc1 | 15.7%
36 | CN1c2ccccc2C(=O)NC12CCN(Cc1ccccc1)CC2 | 12.3%
37 | CC1CCN(C(=S)[S-])CC1.CC1CCN(C(=S)[S-])CC1.[Zn] | 5.85%
38 | CN(C)Cc1onc(-c2c(Cl)cccc2Cl)c1C(=O)O | 21.2%
39 | CC(=O)OC1=C(OC(C)=O)N(S(=O)(=O)c2ccc(C)cc2)CCc2ccccc21 | 6.5%
40 | O=C(Sc1ccccc1)C1OC1c1ccccc1 (centres undefined) | 63.1%
41 | CCOC(=O)N1C2C=C(C)C(ON2C(=O)c2ccccc2)C2C(C)C(=O)N21 (centres undefined) | -17.5%
42 | CCOP(=O)(OCC)OC1CC(n2cc(C)c(=O)n(C)c2=O)OC1CO[Si](C)(C)C(C)(C)C (centres undefined) | 20.9%
43 | c1ccc(Sc2nc(Sc3ccccc3)nc(Sc3ccccc3)n2)cc1 | -20.1%
44 | O=C(O)c1csc(C(=O)O)c1 | 12.4%
45 | Nc1ncc(Cl)cn1 | -22.3%
46 | COc1ccc(N)cc1CO | -12.3%
47 | O=C(N/N=C/c1c(O)ccc2ccccc12)c1ccccc1 | 16.1%
48 | CCn1c(=O)c(Cl)c2n(C)c3ccccc3n2c1=O | 10.6%
49 | O=C(NC(=O)c1cccc(Cl)c1)Nc1ccccc1 | -10.7%
